In PubChem BioAssay one finds composite z-score and z-score data, which are given here for five compounds.

Test [1] in a line: small molecules captured by biotinylated probe aFSTL3 – biochemical, small-molecule microarray, fluorescence 635/667, stem cell growth factor project, primary screen (AID 1064).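 Further: measures binding of the biotinylated anti-FSTL3 antibody to printed compounds.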 The following applies: higher = more signal.
Test [2] in a line: binders from COS7 lysate, DM2A8 probe, primary screen, torsin A project, cell lysate, small-molecule microarray, fluorescence 635/667 (AID 1065). To be noted: higher = more signal, COS7 lysate expressing mutant human TOR1A.
Test [3] can be described thus: small molecules captured by biotinylated probe aFGF2 – biochemical, small-molecule microarray, fluorescence 635/667, stem cell growth factor project, primary screen (AID 1067).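 Further: measures binding of biotinylated aFGF2 protein to printed compounds on slides; z-score merges feature fluorescence and signal-to-noise across triplicate slides.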 To be noted: higher = more signal.
A short description of test [4]: small molecules captured by biotinylated probe aFGF10 – biochemical, small-molecule microarray, fluorescence 635/667, stem cell growth factor project, primary screen (AID 1071).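 Further: score merges 667 nm spot intensity and signal to noise from triplicate slides.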 The following applies: higher = more signal.
The target of test [5] is Neurogenic locus notch homolog protein 2 (Homo sapiens) (UniProt Q04721). The test can be described thus: small molecules binding Notch2 protein – biochemical, small-molecule microarray, 635 nm fluorescence, stem cell growth factors, primary screen (AID 1073). The following applies: higher = more signal.
Test [6] addresses Pro-neuregulin-1, membrane-bound isoform (Homo sapiens) (UniProt Q02297). The test can be described thus: small molecules binding neuregulin-1 protein – biochemical, small-molecule microarray, fluorescence 635/667, psychiatric disease protein project, primary screen (AID 1075).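 Further: score combines 667 nm spot fluorescence with signal to noise.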 To be noted: NRG1 binding, 635 nm fluorescence, higher = more signal.
For test [7], the system named is Neuregulin-1 EGF-like domain. The test can be described thus: small molecules binding NRG1 EGF domain – biochemical, small-molecule microarray, 635 nm fluorescence, primary screen (AID 1081).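 Further: binding of the protein to compounds printed on small-molecule microarray slides.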 The following applies: higher = more signal.
Test [8] can be described thus: FRG1 expression reporter modulators in myotubes – cell-based, C2C12 myotubes, firefly/Renilla luciferase, luminescence, FRG1 inhibition for FSHD, primary screen (AID 1084). The following applies: FRG1 promoter luciferase, higher = more signal, called active from +8 up or from −8 down.
The nature of test [9]: small molecules captured by biotinylated probe aFST – biochemical, small-molecule microarray, fluorescence 635/667, stem cell growth factor project, primary screen (AID 1086).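 Further: score merges 667 nm fluorescence with signal-to-noise of each printed compound spot.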 The following applies: higher = more signal.
The nature of test [10]: binders of probe aHhip on microarray, primary screen, stem cell growth factor project, biochemical, small-molecule microarray, fluorescence 635/667 (AID 1087).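 Further: score merges spot fluorescence at 667nm with spot signal to noise ratio.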 To be noted: higher = more signal.
Test [11] has as its system PRMT1 (protein arginine N-methyltransferase 1). The test can be described thus: small molecules binding arginine methyltransferase PRMT1 – biochemical, small-molecule microarray, 635 nm fluorescence, primary screen (AID 1088).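 Further: binding of Prmt1 protein to compounds spotted on small-molecule microarray slides.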 The following applies: higher = more signal.
Test [12] is described as follows: growth effects on S. cerevisiae YJM789 – YJM789 clinical isolate, OD600, 24 h, basal, primary screen (AID 1089).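 Further: growth of clinical yeast isolate S. cerevisiae YJM 789 seeded 1000 cells per well; test concentration not given here.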 To be noted: higher = more signal, called active from +8 up or from −8 down.
A short description of test [13]: S. pombe growth modifiers, basal conditions – strain 972, OD600, 24 h, no modulator, primary screen (AID 1090).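 Further: basal condition with compound alone and no growth modifier present; test concentration not given here.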 The following applies: S. pombe 972 growth, higher = more signal, called active from +8 up or from −8 down.
Test [14] can be described thus: budding yeast growth modifiers under rapamycin – strain BY4716, OD600, 96 h, primary screen (AID 1091). Further: test concentration not given here. The following applies: S. cerevisiae BY4716 + rapamycin, higher = more signal, called active from +8 up or from −8 down.
In test [15] the target is Torsin-1A-interacting protein 2 (Homo sapiens) (UniProt Q8NFQ8). The test can be described thus: small molecules binding lysate-expressed LULL1 – cell lysate, human LULL1 lysate, 635/667 nm fluorescence, primary screen (AID 1092).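 Further: probe is lysate of COS7 cells overexpressing human LULL1; score merges per-feature 667 nm fluorescence with signal-to-noise.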 To be noted: small-molecule microarray, hLULL1 lysate binding, 635 nm fluorescence; higher = more signal.
Test [16] is described as follows: optical density change of DRC41 E. coli – strain DRC41, OD650, 24 h, E. coli filamentation project, primary screen (AID 1093).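 Further: MC1000 strain lacking acrAB efflux and sulA so SOS filamentation is blocked; test concentration not given here.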 To be noted: E. coli DRC41 growth, higher = more signal, called active from +8 up or from −8 down.
The nature of test [17]: probe aLefty2 binding to arrayed compounds – biochemical, biotinylated probe, 635/667 nm fluorescence, primary screen (AID 1094).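 Further: score merges spot fluorescence near 667 nm with spot signal-to-noise ratio.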 To be noted: small-molecule microarray, higher = more signal.
Test [18] concerns Noggin (protein binding on small-molecule microarray). The test can be described thus: small molecules binding Noggin protein – biochemical, 635/667 nm fluorescence, primary screen (AID 1095).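 Further: score merges 667 nm feature fluorescence with signal to noise over triplicate slides.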 The following applies: 635 nm fluorescence, higher = more signal.
The target of test [19] is Neurogenic locus notch homolog protein 3 (Homo sapiens) (UniProt Q9UM47). The test can be described thus: small molecules binding NOTCH3 protein – biochemical, 635/667 nm fluorescence, primary screen (AID 1096). The following applies: small-molecule microarray, 635 nm fluorescence, higher = more signal.
Test [20] in a line: probe aEGFR binding to arrayed compounds – biochemical, biotinylated probe, 635/667 nm fluorescence, primary screen (AID 1097).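 Further: probe is a biotinylated anti-EGFR antibody binding compounds printed on slides; score combines fluorescence near 667 nm and signal to noise of each spot.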 To be noted: small-molecule microarray, higher = more signal.

The structures appear in SMILES notation. Activity calls are given as the source filed them.

Sequence of Torsin-1A-interacting protein 2 (Homo sapiens) (Q8NFQ8 whole entry, looked up): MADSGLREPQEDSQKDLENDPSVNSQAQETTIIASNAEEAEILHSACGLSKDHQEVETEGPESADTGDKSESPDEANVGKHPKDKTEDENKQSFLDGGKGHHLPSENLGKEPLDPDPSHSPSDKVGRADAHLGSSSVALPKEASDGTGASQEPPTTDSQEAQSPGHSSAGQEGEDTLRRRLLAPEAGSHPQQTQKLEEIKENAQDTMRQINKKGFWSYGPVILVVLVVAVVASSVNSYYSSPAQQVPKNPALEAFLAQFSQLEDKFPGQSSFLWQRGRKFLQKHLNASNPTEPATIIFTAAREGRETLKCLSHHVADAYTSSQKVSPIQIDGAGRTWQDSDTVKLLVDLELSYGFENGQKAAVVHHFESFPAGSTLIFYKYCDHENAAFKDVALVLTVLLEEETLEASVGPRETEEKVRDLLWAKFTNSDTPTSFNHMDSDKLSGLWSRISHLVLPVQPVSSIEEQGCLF
Sequence of Neurogenic locus notch homolog protein 3 (Homo sapiens) (Q9UM47 whole entry, looked up): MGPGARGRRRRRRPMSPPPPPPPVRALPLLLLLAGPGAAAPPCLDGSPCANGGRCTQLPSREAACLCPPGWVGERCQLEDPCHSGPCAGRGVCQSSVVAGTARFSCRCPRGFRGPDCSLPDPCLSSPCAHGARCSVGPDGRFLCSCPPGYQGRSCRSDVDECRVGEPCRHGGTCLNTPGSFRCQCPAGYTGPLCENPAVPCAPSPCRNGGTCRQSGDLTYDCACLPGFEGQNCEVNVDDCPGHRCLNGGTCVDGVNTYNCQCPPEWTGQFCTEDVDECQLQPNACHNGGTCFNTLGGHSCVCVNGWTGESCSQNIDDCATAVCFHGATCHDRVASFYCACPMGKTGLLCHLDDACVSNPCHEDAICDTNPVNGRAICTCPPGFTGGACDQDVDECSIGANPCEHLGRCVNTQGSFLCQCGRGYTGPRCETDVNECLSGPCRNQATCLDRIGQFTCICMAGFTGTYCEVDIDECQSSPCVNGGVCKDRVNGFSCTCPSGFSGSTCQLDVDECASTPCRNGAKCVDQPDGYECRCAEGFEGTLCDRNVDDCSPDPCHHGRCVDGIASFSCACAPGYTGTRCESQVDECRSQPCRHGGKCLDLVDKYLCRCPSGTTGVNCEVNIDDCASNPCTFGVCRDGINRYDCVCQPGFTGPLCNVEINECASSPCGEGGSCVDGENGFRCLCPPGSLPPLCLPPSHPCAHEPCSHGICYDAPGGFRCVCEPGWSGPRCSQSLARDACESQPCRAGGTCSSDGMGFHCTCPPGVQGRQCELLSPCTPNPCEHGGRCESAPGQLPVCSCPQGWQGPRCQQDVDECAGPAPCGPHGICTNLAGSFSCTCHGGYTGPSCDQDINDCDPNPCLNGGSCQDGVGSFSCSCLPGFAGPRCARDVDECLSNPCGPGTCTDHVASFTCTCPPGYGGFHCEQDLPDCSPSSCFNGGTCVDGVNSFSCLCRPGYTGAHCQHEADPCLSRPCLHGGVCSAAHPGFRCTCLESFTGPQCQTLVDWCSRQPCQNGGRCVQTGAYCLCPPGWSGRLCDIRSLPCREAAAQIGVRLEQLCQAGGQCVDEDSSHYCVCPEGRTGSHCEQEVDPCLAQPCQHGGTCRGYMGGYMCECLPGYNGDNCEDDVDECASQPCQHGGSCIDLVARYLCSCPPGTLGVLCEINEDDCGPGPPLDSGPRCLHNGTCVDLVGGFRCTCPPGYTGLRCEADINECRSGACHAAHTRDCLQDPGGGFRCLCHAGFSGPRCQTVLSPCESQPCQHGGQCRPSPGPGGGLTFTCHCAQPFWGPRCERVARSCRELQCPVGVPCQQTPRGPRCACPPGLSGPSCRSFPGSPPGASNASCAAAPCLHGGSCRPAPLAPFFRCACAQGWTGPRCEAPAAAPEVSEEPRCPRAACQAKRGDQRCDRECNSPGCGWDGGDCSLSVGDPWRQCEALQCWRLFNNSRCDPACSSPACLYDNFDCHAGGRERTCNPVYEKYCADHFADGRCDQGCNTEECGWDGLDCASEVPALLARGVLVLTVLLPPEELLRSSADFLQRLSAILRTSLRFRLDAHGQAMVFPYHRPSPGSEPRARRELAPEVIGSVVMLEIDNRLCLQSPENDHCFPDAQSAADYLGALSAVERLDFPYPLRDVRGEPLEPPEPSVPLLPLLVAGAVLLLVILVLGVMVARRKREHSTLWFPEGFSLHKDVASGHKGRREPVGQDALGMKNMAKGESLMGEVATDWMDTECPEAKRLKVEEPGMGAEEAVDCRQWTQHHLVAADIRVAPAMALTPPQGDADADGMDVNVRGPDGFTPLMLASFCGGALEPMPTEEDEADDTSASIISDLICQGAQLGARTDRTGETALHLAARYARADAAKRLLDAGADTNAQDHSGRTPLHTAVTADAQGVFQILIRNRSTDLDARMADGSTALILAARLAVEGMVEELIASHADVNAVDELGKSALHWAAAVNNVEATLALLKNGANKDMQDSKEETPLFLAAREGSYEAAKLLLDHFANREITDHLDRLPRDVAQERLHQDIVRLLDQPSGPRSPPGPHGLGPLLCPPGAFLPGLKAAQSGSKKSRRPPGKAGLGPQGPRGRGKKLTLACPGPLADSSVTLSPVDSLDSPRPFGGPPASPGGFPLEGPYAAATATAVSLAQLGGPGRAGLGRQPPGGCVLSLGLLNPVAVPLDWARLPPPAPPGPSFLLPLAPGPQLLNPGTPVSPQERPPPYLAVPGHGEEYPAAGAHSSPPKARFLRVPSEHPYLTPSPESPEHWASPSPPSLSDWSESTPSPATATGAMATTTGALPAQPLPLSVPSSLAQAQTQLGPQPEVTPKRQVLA
Sequence of Pro-neuregulin-1, membrane-bound isoform (Homo sapiens) (Q02297 whole entry, looked up, the tested form may be a part, canonical isoform): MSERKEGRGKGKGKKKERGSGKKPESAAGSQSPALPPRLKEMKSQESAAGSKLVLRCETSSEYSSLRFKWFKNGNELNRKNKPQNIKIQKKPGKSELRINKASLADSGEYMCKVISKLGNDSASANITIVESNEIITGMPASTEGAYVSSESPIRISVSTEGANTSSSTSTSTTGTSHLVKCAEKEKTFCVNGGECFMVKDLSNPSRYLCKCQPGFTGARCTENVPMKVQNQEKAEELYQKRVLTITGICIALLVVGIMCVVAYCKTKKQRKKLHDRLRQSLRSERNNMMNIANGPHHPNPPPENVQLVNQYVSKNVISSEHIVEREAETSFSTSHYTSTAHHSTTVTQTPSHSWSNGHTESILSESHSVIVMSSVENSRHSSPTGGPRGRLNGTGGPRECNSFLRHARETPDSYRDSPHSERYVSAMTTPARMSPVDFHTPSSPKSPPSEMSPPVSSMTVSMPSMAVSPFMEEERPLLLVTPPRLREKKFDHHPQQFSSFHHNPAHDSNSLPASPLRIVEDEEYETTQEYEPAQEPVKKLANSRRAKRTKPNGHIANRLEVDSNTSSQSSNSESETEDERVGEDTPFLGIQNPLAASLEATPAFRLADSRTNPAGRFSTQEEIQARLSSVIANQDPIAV

As to `O=C(NCC(F)(F)F)[C@@H]1c2ccccc2C(=O)N(Cc2ccccc2C(F)(F)F)[C@H]1c1ccc(CO)cc1`, the composite z-score was 0.597 in test [1]; -0.0704 in [2]; -0.156 in [3]; 0.424 in test [4]; -0.169 in test [5]; 0.997 in [6]. The composite z-score in test [7] is 1.3; in test [9] it was -0.181; in test [10] it was 0.113; in test [11], 0.928; in test [15] it was 1.28; in test [17], -0.062. Moreover, the composite z-score in test [18] was -0.416; in [19], -0.258; in test [20], -0.274. Besides, the z-score in [8] is -1.49 (inactive); in [12] it was -0.268 (inactive); in test [13], -0.205 (inactive); in test [14], -0.503 (inactive); in test [16] it was 0.31 (inactive).

Turning to `COc1ccc([Si](C)(C)[C@@H]2[C@@H](CC(=O)N(CCO)Cc3ccccc3)O[C@]3(C(=O)N(Cc4cccc(N5CCOC5=O)c4)c4ccccc43)[C@H]2C)cc1`, the composite z-score in test [1] is -0.0388; in test [2] it was 1.02; in test [3], -0.117; in test [4], 0.476; in test [5], 0.0505; in [6], 1.1. In addition, the composite z-score in test [7] is 1.12; in test [9] it was -0.0988; in test [10], -0.248; in test [11], 1.55; in test [15] it was 1.96; in test [17] it was -0.349. Also, the values for the composite z-score in [18], in [19] and in test [20] were 0.726, 0.733 and -0.129, respectively. Also, the z-score in test [8] was -0.819 (inactive); in test [12] it was -0.757 (inactive); in [13], -0.21 (inactive); in test [14], 2.11 (inactive); in [16], 1.37 (inactive).

As for `O=C1O[C@@H](c2ccccc2)[C@@H](c2ccccc2)N2[C@@H](c3ccc(OCCO)cc3)[C@]3(C(=O)Nc4ccccc43)[C@@H](C(=O)O)[C@H]12`, the composite z-score in test [1] was 0.161; in test [2], 0.144; in test [3], -0.0336; in test [4], 1.02; in [5], 0.381; in [6], 1.5. Also, the composite z-score in test [7] was 1.45; in [9] it was 0.0284; in test [10], -0.407; in test [11] it was 0.194; in test [15], 3.09; in [17], 0.176. The results for the composite z-score in test [18], in test [19] and in test [20] were -0.179, -0.239 and 0.247, respectively. Besides, the z-score in test [8] was -0.0089 (inactive); in test [12], 0.264 (inactive); in [13], -0.272 (inactive); in test [14] it was -0.219 (inactive); in test [16], 0.852 (inactive).

Regarding `COCCOC(=O)N1C(=O)[C@@]2(c3cc(C#CC4=CCCCC4)ccc31)[C@H](C(N)=O)[C@H]1C(=O)O[C@H](c3ccccc3)[C@H](c3ccccc3)N1[C@@H]2c1ccccc1OCCO`, the composite z-score in [1] was 0.193; in test [2] it was 0.33; in test [3], -0.0105; in test [4], 0.999; in test [5] it was 1.07; in [6], 1.47. In addition, the composite z-score in [7] is 1.34; in test [9] it was 0.306; in [10] it was 0.388; in [11], 1.54; in test [15] it was 2.75; in [17], -0.0028. For the same compound, the composite z-score in test [18] was 0.551; in test [19], 1.11; in [20], -0.0056. The z-score in test [8] was -0.343 (inactive); in test [12], 0.908 (inactive); in test [13], 0.0645 (inactive); in [14], 1.99 (inactive); in [16], -0.0839 (inactive).

Consider `CO[C@H]1O[C@H](CO)[C@@H](OC(=O)Nc2ccccc2-c2ccccc2)[C@H](OC(=O)Nc2ccc3c(c2)OCO3)[C@H]1OC(=O)Nc1ccc2c(c1)OCO2`, for which the composite z-score is -0.0811 in test [1]; 0.866 in [2]; 0.0555 in [3]; 0.937 in test [4]; 1.47 in [5]; 1.72 in test [6]. In addition, the composite z-score in test [7] was 1.35; in test [9], 0.601; in [10], -0.0618; in [11] it was 1.53; in test [15], 3.25; in [17], 0.132. Further, the composite z-score came out at 0.852 in [18], 1.12 in [19] and 0.0115 in test [20]. For the same compound, the z-score in test [8] was 4.93 (inactive); in test [12], 1.86 (inactive); in [13], 1.35 (inactive); in test [14], 7.32 (inactive); in test [16], 2 (inactive).
